FECH block = human FECH heme synthesis enzyme inhibition. P22830. purified FECH, Ni-mesoporphyrin absorbance 550 nm. calls only at 10 µM (by protocol). 3.3% of 20,000 active. AID 1671448;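 active = enzyme reaction rate more than 3 SD below the solvent-only control wells on the same plate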;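 note: lower slope than DMSO wells means FECH inhibition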
Target sequence (P22830 whole entry, looked up): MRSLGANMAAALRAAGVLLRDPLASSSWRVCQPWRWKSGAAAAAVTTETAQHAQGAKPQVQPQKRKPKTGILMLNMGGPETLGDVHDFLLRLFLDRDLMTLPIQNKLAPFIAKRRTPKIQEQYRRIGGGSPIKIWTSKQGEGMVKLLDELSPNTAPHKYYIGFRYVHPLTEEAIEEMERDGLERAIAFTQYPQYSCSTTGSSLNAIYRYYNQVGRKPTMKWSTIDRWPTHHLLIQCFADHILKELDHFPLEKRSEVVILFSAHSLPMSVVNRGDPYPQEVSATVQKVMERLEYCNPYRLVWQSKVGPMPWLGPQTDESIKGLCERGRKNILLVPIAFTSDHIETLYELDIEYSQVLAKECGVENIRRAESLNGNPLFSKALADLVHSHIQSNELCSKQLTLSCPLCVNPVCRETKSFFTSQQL
* marks the source's active call; other numbers are inactive results; i = inactive; + = active, no number. The entries come from a sample that favours hits as a whole.

SMILES	FECH block
CCc1c(C)nc2ncnn2c1Sc1ccc(NC(=O)c2ccccc2Cl)cc1	i
CCc1cccc(NC(=O)CN2CCCN(Cc3ccc(OC)cc3)S2(=O)=O)c1	i
CCOc1ncccc1CNC(=O)c1cn(CC2CCCNC2)nn1 (centres undefined)	i
Cc1nc2nc(N(Cc3c(F)cccc3Cl)S(=O)(=O)c3ccccc3)nn2c(C)c1Cl	i
COc1ccc(CNc2nc3nc(CNc4ccc(C)cc4C)cc(=O)n3[nH]2)cc1	+
CC(=O)NCCNS(=O)(=O)c1cc(N2C(=O)CCS2(=O)=O)ccc1C	i
COc1cccc(OCC(=O)Nc2cc(C)nn2-c2ncnc3c2cnn3-c2cccc(C)c2C)c1	i
Cc1cc(NC(=O)CCC2CCCCC2)n(-c2ncnc3c2cnn3-c2cccc(Cl)c2)n1	i
O=C1CCC2(CCN1)CCN(C(=O)C/C=C/c1ccccc1)CC2	i
O=C1CCCN1CCCn1ccnc1-c1ccc2c(c1)OC(F)(F)O2	i
CC(=O)N1c2ccc(S(=O)(=O)N3CCCCC3)cc2CC1C(=O)N1CCc2ccccc2C1 (centres undefined)	i
Cc1cc(N2CCCC2)nc(Nc2ccc(NC(=O)c3ccc(C)c(C)c3)cc2)n1	i
CCS(=O)(=O)Nc1cnc(N(CC(C)C)CC(C)C)c(C(=O)O)c1	i
CSc1ccc(CNC(=O)COc2cc(C)nc(-c3ccc(C)cc3)n2)cc1	i
COc1cccc(Nc2cc(-n3nc(C)cc3C)ncn2)c1	i
OCCn1c(/C=C/c2ccccc2)nc2ccccc21	i
CCN1CCN(C(=O)CN2C(=O)C3CCCCN3c3ccc(C(=O)N(C)C)cc32)CC1 (centres undefined)	i
Cc1cccc(NC(=O)CN2CCN(Cc3ccccc3C)S2(=O)=O)c1	i
Cc1cccc(N(Cc2nc3nc(C)cc(C)n3n2)C(=O)Cc2ccccc2)c1	i
CCOc1ccccc1NCc1cc(=O)n2[nH]c(NCc3ccccc3)nc2n1	i
Cc1ccc(NCc2cc(=O)n3[nH]c(-c4ccccc4C)nc3n2)cc1	+
O=C(CCN1CCC(OCc2cccnc2)CC1)NC1CCCCCC1	+
Cc1cccc(CN2CCCN(CC(=O)Nc3cc(C)ccc3C)S2(=O)=O)c1	i
O=C(NC1CC1)C1CCN(c2ccc(-c3ccccc3)nn2)CC1	+
CCC(=O)c1ccc(OCC(=O)NC[C@@H]2C[C@@H]3C=C[C@H]2C32CC2)cc1	i
SMILES	FECH block
CCc1nc2nc(C)[nH]n2c(=O)c1NC(=O)Nc1cccc(F)c1	i
O=C(CN1CCCN(Cc2cccc(Cl)c2)S1(=O)=O)Nc1ccccc1	i
CN1C(=O)c2cc(C(=O)NCCN3CCCC3)nn2CC1(C)C(=O)NCc1ccc(F)cc1 (centres undefined)	i
CCc1c(C)nc2ncnn2c1Sc1ccc(NC(=O)Nc2ccc(F)cc2)cc1	i
CCc1c(C)nc2ncnn2c1Sc1ccc(NC(=O)c2cccc(C)c2)cc1	i
Cc1cc(C)c(NC(=O)CN2CCN(Cc3ccccc3C)S2(=O)=O)c(C)c1	i
Cc1nn(-c2cc(N3CCCC3)ncn2)c(C)c1CCC(=O)NCc1ccccc1	i
CC(C)CCNc1nc(Nc2ccc(Cl)cc2)c2cnn(-c3ccccc3)c2n1	i
CN(CCNC(=O)C1CCCN1c1nnc(N2CCCC2=O)s1)C1CCCCC1 (centres undefined)	i
Cc1cc(Nc2ccccc2)nc(N2CCN(S(=O)(=O)c3cccc(F)c3)CC2)n1	i
CCCc1ccc(S(=O)(=O)NCc2nc3cccnc3n2Cc2ccccc2)cc1	+
Cc1cnc(CN(C)C(=O)c2ccc(OCC(=O)N3CCCCC3)cc2)[nH]1	+
CC(C)c1ccc(NC(=O)CSc2ncnc3nc(N(C)C)sc23)cc1	i
Clc1ccc(Nc2nc(NCC3CCCO3)nc3c2cnn3-c2ccccc2)cc1 (centres undefined)	+
CC(C)CCNC(=O)c1nc[nH]c1C(=O)NCc1cccc(C(F)(F)F)c1	i
CCc1nc2nc(C)[nH]n2c(=O)c1NC(=O)Nc1ccc(C)c(Cl)c1	i
CCn1c(=O)n(CCOc2ccc(F)cc2)c(=O)c2cnc(-c3ccc(OC)cc3)nc21	i
CCc1cc(Sc2ccccc2NC(=O)Cc2cccc(F)c2)n2nc(C)nc2n1	i
c1ccc(OCc2noc(COc3ccc4ncccc4c3)n2)cc1	i
CCc1ncc2c(n1)CN(C(=O)c1cccc(-c3ncn[nH]3)c1)C2	i
Cc1cccc(CN2CCN(CC(=O)Nc3c(C)cc(C)cc3C)S2(=O)=O)c1	i
CCN(CC)C1CCN(C(=O)c2cc(NC(C)=O)ccc2Cl)C1 (centres undefined)	i
O=C(CSc1ncc2c(n1)-c1ccccc1N(Cc1ccc(Cl)cc1)S2(=O)=O)Nc1ccc(Cl)cc1	i
Cc1ccc(-c2nc3cccnc3n2CCNS(=O)(=O)c2ccc(CC(C)C)cc2)cc1	i
COc1ccc(S(=O)(=O)NCc2nc3cccnc3n2C2CCCC2)cc1	i
SMILES	FECH block
Cc1ccc(NC(=O)NCCn2c(-c3ccncc3)nc3cccnc32)cc1Cl	+
Cc1ccc(-c2cc(C(=O)NCCc3ccc(S(N)(=O)=O)cc3)no2)cc1	i
O=C(NCCc1c[nH]c2ccccc12)c1nc[nH]c1C(=O)NCc1ccccc1	+
Cc1nc(CN(C)Cc2cccc(C(=O)Nc3cccnc3)c2)cs1	i
COC(C)c1cccc(-c2ncccc2Cl)c1 (centres undefined)	i
O=S(=O)(NCc1nc2cccnc2n1C1CCCCC1)c1ccc(Cl)cc1	i
CCCC(C)CN1CCC(n2cc(-c3ccccc3)nn2)CC1 (centres undefined)	i
CCOC(=O)C1CCCCN1C(=O)CCC(=O)NC1CCCC1 (centres undefined)	i
COc1ccc(C(=O)Nc2cc(C)nn2-c2ncnc3c2cnn3-c2ccc(Cl)cc2)cc1OC	i
COc1ccc(-c2cc(C(=O)NCc3ccc(F)cc3)[nH]n2)cc1S(N)(=O)=O	i
O=C(Nc1nc2n(n1)C(c1ccc(Cl)cc1)C=C(c1ccc(Cl)cc1)N2)c1ccco1 (centres undefined)	i
COc1ccc(-c2cc(C(=O)Nc3ccc(F)cc3C)[nH]n2)cc1S(N)(=O)=O	i
COc1ccc(OCc2nc(C(=O)N3CC4(C)CN(C)CC(C)(C3)C4)co2)cc1	+
Cc1ccc(S(=O)(=O)N(Cc2nc3nc(C)cc(C)n3n2)c2ccc(Cl)cc2)cc1	+
CC(=O)N1c2ccc(S(=O)(=O)N3CCCCC3)cc2CC1C(=O)NCCCN1CCCC1 (centres undefined)	i
Cc1cccc(NCc2cc(=O)n3[nH]c(-c4ccccc4C)nc3n2)c1	+
CCCc1cc(=O)n2[nH]c(CNc3ccc(C)c(Cl)c3)nc2n1	+
Cc1ccc(NCc2cc(=O)n3[nH]c(NCc4ccccc4)nc3n2)cc1	i
COc1ccc(NCc2cc(=O)n3[nH]c(-c4ccc(C(C)(C)C)cc4)nc3n2)c(OC)c1	i
O=c1cc(CNc2ccc(F)cc2)nc2nc(NCc3ccccc3)[nH]n12	i
Cc1ccccc1NC(=O)CCNC(=O)COc1c(C)ccc(C)c1C	i
